Screening results deposited in PubChem by National Center for Advancing Translational Sciences (NCATS).
HepG2 tox – qHTS for Inhibitors of TGF-b: Cytotox Counterscreen. HepG2 CAGA-GFP viability, ATP luminescence, 18 h. Potency, µM (doses to about 46.1 µM), usual class: cytotoxic. hit rate 0.76% among 410,000. AID 588856, 2011
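CellTiter-Glo luminescence gave cytotoxicity after 18 hours at 37 degrees C. The cells were HepG2 CAGA-GFP in 1% FBS DMEM, stimulated with 500 pg/mL TGF-beta after compound addition. %Activity was normalised to no-cell wells (complete cell-killing) and DMSO (no toxicity), and curves were fitted and classified.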
DRD3 agonist – qHTS of D3 Dopamine Receptor Agonist: qHTS. hit rate 0.58% among 410,000. max activation, %. D3R DiscoveRx beta-arrestin cells, luminescence, 90 min; in the data active means max activation above about 30%
Target sequence (P35462 whole entry, looked up): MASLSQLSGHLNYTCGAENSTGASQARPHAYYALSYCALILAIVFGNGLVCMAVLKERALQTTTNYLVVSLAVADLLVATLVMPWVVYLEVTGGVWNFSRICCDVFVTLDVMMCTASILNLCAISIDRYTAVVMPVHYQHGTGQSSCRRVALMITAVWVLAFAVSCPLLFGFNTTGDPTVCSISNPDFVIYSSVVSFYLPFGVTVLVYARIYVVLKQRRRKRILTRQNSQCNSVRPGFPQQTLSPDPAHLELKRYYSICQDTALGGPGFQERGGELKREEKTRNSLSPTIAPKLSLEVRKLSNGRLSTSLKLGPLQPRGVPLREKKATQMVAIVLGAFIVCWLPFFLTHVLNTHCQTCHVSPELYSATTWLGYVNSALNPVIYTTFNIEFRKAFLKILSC
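Cells at 1500/well, incubated overnight, then treated with pinned compounds (dopamine as control) for 90 min at 37 degrees C. DiscoveRx reagent added for 30 - 60 minutes at room temperature; luminescence read.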
D3 antag – qHTS of D3 Dopamine Receptor Antagonist: qHTS. D(3) dopamine receptor (Homo sapiens), P35462. D3R cells, DiscoveRx beta-arrestin luminescence, antagonist mode; stronger effect = lower value. max response, negative = inhibition, %. hit rate 2.5% among 360,000. AID 652054, 2013; in the data active means max response below about -50%; inconclusive means no clear call, values can overlap the other calls
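Cells plated overnight at 1500 cells/well, then exposed to library compounds with dopamine controls for 90 minutes at 37 degrees C. DiscoveRx reagent added for 30–60 minutes at room temperature; luminescence read, quantitative HTS format.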
ATXN viability – Viability Counterscreen for Primary qHTS for Inhibitors of ATXN expression. Potency, µM (highest dose often 56.7 µM), usual class: cytotoxic. AID 651635, 2014. hit rate 0.49% among 400,000. S2 cells (HEK-293 line with an ATXN2-luciferase reporter) viability, CellTiter-Fluor protease fluorescence, 24 h; further: nearly all actives have a fitted effect of over 40% in size
TGFb SMAD3 inh – qHTS for Inhibitors of TGF-b. HepG2 CAGA-GFP TGF-b/SMAD3 reporter, GFP fluorescence, 18 h; TGF-beta stimulated, 500 pg/mL final. Potency, µM (highest dose often 46.1 µM), hits mostly inhibitors. hit rate 1.2% among 410,000. AID 588855, 2011; further: nearly all actives have a fitted effect of over 65% in size
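Smad-responsive CAGA-GFP expression was quantified in HEPG2 cells exposed to compounds and 500 pg/mL final TGF-beta for 18 h at 37 degrees C; unstimulated wells defined full inhibition.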
ATXN2 expr inh – Primary qHTS for Inhibitors of ATXN expression; HEK-293 ATXN2-luciferase reporter, luminescence, 24 h; Potency, µM (doses to about 57 µM), most hits filed as inhibitors; hit rate 0.72% among 360,000; further: nearly all actives have a fitted effect of over 55% in size
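ATXN2-luciferase reporter cells (luciferase flanked by upstream and downstream ATXN2 gene portions) were treated 24 h at 37 °C with compounds at up to 57 uM. SteadyGlo luminescence gave expression; GF-AFC fluorescence gave viability.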
A number is an active result. Sampled rows, rich in hits. Any-hit rate of the full collection: about 4.7%. Unless noted, the call rests on the fitted dose curve; in most records, active means well fitted curve in the direction sought with a large enough effect; inconclusive means small, poorly fitted or top-dose-only effect, or another doubt; inactive means no such curve, though single readings can be large; an effect the other way counts as inactive or inconclusive.

CC(=O)Nc1cc([N+](=O)[O-])cc(NC(C)=O)c1NC(C)=O was read as HepG2 tox inactive and TGFb SMAD3 inh inactive.
O=C(Nc1ccc(Cl)cc1)N1CCN(c2ccc3nnc(-c4ccc(F)cc4)n3n2)CC1 was read as HepG2 tox inactive, DRD3 agonist inactive, D3 antag inactive, ATXN viability inconclusive, TGFb SMAD3 inh 14µM and ATXN2 expr inh inconclusive.
`Cc1ccc(-c2cc(NC(=O)CCl)n(-c3ccccc3)n2)cc1` gave HepG2 tox inactive, DRD3 agonist inactive, D3 antag inconclusive, ATXN viability inconclusive, TGFb SMAD3 inh inconclusive and ATXN2 expr inh inconclusive.
`CCc1c(C(=O)NNC(=S)NCCc2ccccc2)csc1C` gave HepG2 tox inactive, DRD3 agonist inactive, D3 antag -65.5, ATXN viability inactive, TGFb SMAD3 inh inconclusive and ATXN2 expr inh inactive.
`CCc1ccc(S(=O)(=O)NCc2cccs2)cc1` gave HepG2 tox inactive, DRD3 agonist inactive, D3 antag -64.7, ATXN viability inactive, TGFb SMAD3 inh inactive and ATXN2 expr inh inactive.
`Cc1ccc2c(c1)ncc[n+]2CC(=O)c1ccc(Cl)cc1Cl` gave HepG2 tox inactive and TGFb SMAD3 inh inactive.
Screening CC(NC(=O)c1cc(F)ccc1F)c1nnc2n1CCN(Cc1ccccc1O)CC2 (stereo unspecified) returned ATXN viability inactive.
`COc1cccc(/C=N/Nc2nc(Nc3ccc([N+](=O)[O-])cc3)nc(N3CCCC3)n2)c1O` gave HepG2 tox inactive, DRD3 agonist inactive, D3 antag -119.4, ATXN viability inactive, TGFb SMAD3 inh inactive and ATXN2 expr inh inconclusive.
COc1ccc(CN2CCC(C)CC2)cc1OCc1ccccc1 was read as HepG2 tox inactive, DRD3 agonist inactive, D3 antag -89.2, ATXN viability inactive, TGFb SMAD3 inh inactive and ATXN2 expr inh inactive.
Screening O=C(c1cccc(S(=O)(=O)Nc2ccccc2Cl)c1)N1CCC1 returned HepG2 tox inactive, DRD3 agonist inactive, D3 antag -59, ATXN viability inactive, TGFb SMAD3 inh inactive and ATXN2 expr inh inactive.
Screening CC(C)(O)CCc1c(-c2ccc(O)cc2O)oc2c3c(cc(O)c2c1=O)OC(C)(C)C=C3 returned HepG2 tox inactive, DRD3 agonist inactive, D3 antag inactive, ATXN viability inactive, TGFb SMAD3 inh inconclusive and ATXN2 expr inh inactive.
`Cc1cc(C)nc(SCc2ccc(C(=O)N/N=C/c3cccc(O)c3O)cc2)n1` gave HepG2 tox inactive, DRD3 agonist inactive, D3 antag inactive, ATXN viability inconclusive, TGFb SMAD3 inh inactive and ATXN2 expr inh inconclusive.
`O=C1N[C@@H](c2ccccc2)COC(=O)[C@H](Cc2ccc(F)cc2)CC/C=C/C[C@@H]1CC(=O)N(CCO)Cc1ccccc1` gave HepG2 tox inactive, DRD3 agonist inactive, D3 antag inactive, ATXN viability 10µM, TGFb SMAD3 inh inconclusive and ATXN2 expr inh inconclusive.
For CCCCNc1sc(S(=O)(=O)CCC)nc1S(=O)(=O)c1ccc(C)cc1 the results were HepG2 tox inactive, DRD3 agonist inactive, ATXN viability inactive, TGFb SMAD3 inh inconclusive and ATXN2 expr inh inactive.
Screening O=[N+]([O-])c1ccccc1S(=O)(=O)N(CC(O)CN1CCCCC1)c1ccccc1 (stereo unspecified) returned HepG2 tox inactive, DRD3 agonist inactive, D3 antag inactive, ATXN viability inactive, TGFb SMAD3 inh inactive and ATXN2 expr inh inactive.
Screening CCc1cccc(CC)c1NC(=S)NCCc1c(C)[nH]c2ccc(C)cc12 returned HepG2 tox inactive, DRD3 agonist inactive, D3 antag inconclusive, ATXN viability inconclusive, TGFb SMAD3 inh 13µM and ATXN2 expr inh 18µM.
Screening CC(C)NC(=S)N/N=C/c1ccccc1[N+](=O)[O-] returned HepG2 tox inactive, DRD3 agonist inactive, D3 antag inactive, ATXN viability inactive, TGFb SMAD3 inh inactive and ATXN2 expr inh inactive.
`CCOc1cc(C2C(C(=O)c3ccc(C)o3)=C(O)C(=O)N2CCc2ccccc2)ccc1O` (stereo unspecified) gave HepG2 tox inactive, DRD3 agonist inactive, D3 antag -56, ATXN viability inactive, TGFb SMAD3 inh inactive and ATXN2 expr inh inactive.
`CC[n+]1c(/C=C2\C=C(C)CC(C)(C)C2)sc2ccccc21` gave HepG2 tox inactive, DRD3 agonist inactive, D3 antag inactive, ATXN viability inconclusive, TGFb SMAD3 inh 10µM and ATXN2 expr inh inconclusive.
For CN1CCN(c2ccc(S(=O)(=O)N3CCOCC3)cc2NC(=O)C2CCCCC2)CC1 the results were HepG2 tox inactive, DRD3 agonist inactive, D3 antag inactive, ATXN viability inactive, TGFb SMAD3 inh inactive and ATXN2 expr inh inactive.
CC(=O)c1ccc(N2CCN(C(=O)c3cc(-c4ccncc4)nc4ccc(Cl)cc34)CC2)cc1 was read as HepG2 tox inactive, DRD3 agonist 34, D3 antag inactive, ATXN viability inactive, TGFb SMAD3 inh inactive and ATXN2 expr inh inactive.
For COc1ccc(C(=O)NCCn2cc(SCC(=O)NCc3ccco3)c3ccccc32)cc1 the results were HepG2 tox inactive, DRD3 agonist inactive, D3 antag -69.0, ATXN viability inconclusive, TGFb SMAD3 inh inactive and ATXN2 expr inh inactive.
Screening COc1cc(NC(=O)CSc2nc(-c3ccc(C(C)C)cc3)no2)cc(OC)c1 returned HepG2 tox inactive, DRD3 agonist inactive, ATXN viability inactive, TGFb SMAD3 inh inactive and ATXN2 expr inh inactive.
`Cc1ccccc1C1(CC(=O)N2CCC[C@H]2C(N)=O)CC(=O)N(C2CCCC2)C1=O` (stereo partly specified) gave ATXN viability inactive.
`COCCNC(=O)c1cc2c(-c3ccc(Cl)cc3)nn(C)c2s1` gave HepG2 tox inactive, DRD3 agonist inactive, D3 antag inactive, ATXN viability inactive, TGFb SMAD3 inh inactive and ATXN2 expr inh inactive.
Cc1cc(NC(=O)COC(=O)[C@H](Cc2c[nH]c3ccccc23)NC(=O)c2ccc(F)cc2)no1 was read as HepG2 tox inactive, DRD3 agonist inactive, D3 antag -51, ATXN viability inactive, TGFb SMAD3 inh inactive and ATXN2 expr inh inactive.
Cc1ccc(C)c(N2CCN(CC3CCCCC3)CC2)c1 was read as HepG2 tox inactive, DRD3 agonist inactive, D3 antag -57, ATXN viability inconclusive, TGFb SMAD3 inh inactive and ATXN2 expr inh inactive.
`Cc1ccc2nc(-c3ccc(NC(=O)CN4CCN(C(=O)c5ccco5)CC4)cc3)sc2c1` gave HepG2 tox inactive, DRD3 agonist 36, D3 antag inactive, ATXN viability inconclusive, TGFb SMAD3 inh inactive and ATXN2 expr inh inactive.
For O=C(Cn1cc(COc2ccccc2[N+](=O)[O-])nn1)c1ccc(O)cc1 the results were HepG2 tox inactive, DRD3 agonist 37.1, D3 antag inactive, ATXN viability inactive, TGFb SMAD3 inh inactive and ATXN2 expr inh inactive.
